Data as given in PubChem BioAssay.
Unmarked numbers belong to inactive results.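 How the source made its calls: active means viability increase at or above a cutoff of the median across tested compounds plus 3 SD (cut at about 8.5% in these data, passing the limit was not always enough); inconclusive means some gains above the cutoff, reason not given; inactive means the rest.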

Assay: viability gain of MRP-1-high H69AR cells under doxorubicin, pilot screen, MRP-1 activator project, CellTiter-Glo, duplicate (AID 807);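 further: compound pretreatment 18-22 h then 72 h combined with doxorubicin; 0% = doxorubicin alone and 100% = vehicle without doxorubicin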
Settings: H69AR viability with doxorubicin, CellTiter-Glo luminescence; at 10 µM; hits give high values
Compound Cc1nnc2n(-c3ccc(Cl)cc3)c(=O)c3c4c(sc3n12)CN(C)CC4 has a viability increase of -1.73%.
Work on O=c1oc2c3c4c(cc2s1)CCCN4CCC3 yielded a viability increase of -3.91%.
For Cc1cc(C)n2nc(SCc3nc4ccccc4[nH]3)nc2n1, the viability increase was -2.9%.
Cc1cc(C)cc(N(CC(=O)Nc2cccc(C)n2)S(=O)(=O)c2c(C)noc2C)c1 gave a viability increase of -4.06%.
Compound COc1cccc(C2C3=C(N=C4SCC(=O)N42)c2ccccc2CC3)c1OC (stereo not given) has a viability increase of -1.55%.
O=C(Cn1nc(Cc2ccncc2)c2ccccc2c1=O)N1CCN(C(=O)c2ccco2)CC1 gave a viability increase of -1.96%.
In the case of O=C(Nc1c(C(=O)NCc2ccco2)cnn1-c1ccccc1)c1ccc(F)cc1, the viability increase is reported as -5.34%.
With Cc1nc2ccc(S(=O)(=O)NC(C(=O)Nc3nccs3)C(C)C)cc2s1 (stereo not given) the viability increase was -1.85%.
For Cn1nnnc1SCC(=O)N1CCN(c2ccccc2)CC1, the viability increase was -0.97%.
In the case of COc1cc2c(cc1OC)-c1nnc(C)n1C1(CCCC1)C2, the viability increase is reported as -2.69%.
Work on CS(=O)(=O)N(Cc1ccco1)CC(O)Cn1c2ccccc2c2ccccc21 (stereo not given) yielded a viability increase of -4.51%.
With COc1cccc(C2=NOC(C(=O)N3CCc4ccccc4C3)C2)c1 (stereo not given) the viability increase was -2.18%.
In the case of O=C(CC1Oc2ccccc2NC1=O)NCCCN1CCOCC1 (stereo not given), the viability increase is reported as -2.31%.
In the case of CCOC(=O)N1CCN(C(=O)c2ccc(CS(=O)(=O)c3c(Cl)cccc3Cl)o2)CC1, the viability increase is reported as -2.77%.
Compound CCn1cc(SCC(=O)Nc2cc(C)on2)c2ccccc21 has a viability increase of 1.09%.
